# Laboratory results published in the supplement of paper PMC10849652.
# The full data set covers some 8,800 targets. This sample favours those with a hit. About 0.5% of all pairs of compound and target were hits. Unmarked numbers belong to inactive results.
# How the values were obtained:
# Experiment in all cases: log2 fold change, soluble protein after heating vs DMSO (PISA); higher = thermal stabilisation; K562 lysate, 10 uM; active = over 0.2 and 3.5 SD of the protein, either way, in both replicates (recomputed)
# [1] = compound: CS(=O)(=O)CCNCc1ccc(-c2ccc3ncnc(Nc4ccc(OCc5cccc(F)c5)c(Cl)c4)c3c2)o1 [lapatinib]
# Outline: (§1)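 K562 pellets were dounce-homogenised in PBS pH 7.4 containing 1 mM MgCl2, and the crude extract, at 1 mg/mL protein, was exposed to 10 μM compound for 30 min. Aliquots were heated for 3 min across 48°C-58°C, pooled, brought to 0.5% NP-40 at 4°C and spun at 21,000xg for 90 min, with the supernatant taken as soluble protein. TMTpro 16plex LC-MS/MS with equalised channel sums quantified that protein. Values are log-two fold changes in thermal stability relative to solvent controls, taken from duplicates.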
# [2] = compound: CS(=O)(=O)N1CCN(Cc2cc3nc(-c4cccc5[nH]ncc45)nc(N4CCOCC4)c3s2)CC1 [pictilisib]
# Outline: as §1
# [3] = compound: C[C@@H](Oc1cc(-c2cnn(C3CCNCC3)c2)cnc1N)c1c(Cl)ccc(F)c1Cl [crizotinib]
# Outline: as §1
# [4] = compound: C[C@H](C1=CC=C(C=C1)C(=O)NC2=C3C=CNC3=NC=C2)N
# Outline: as §1
# [5] = compound: C[C@H](Nc1ncnc2nc[nH]c12)c1cc2cccc(Cl)c2c(=O)n1-c1ccccc1 [duvelisib]
# Outline: as §1
# [6] = compound: Cc1cc(Nc2cc(CN3CCOCC3)c3nc(C)c(Cc4ccc(Cl)cc4F)n3n2)n[nH]1 [gandotinib]
# Outline: as §1
# [7] = compound: Cc1cc(Nc2cc(N3CCN(C)CC3)nc(Sc3ccc(NC(=O)C4CC4)cc3)n2)n[nH]1 [tozasertib]
# Outline: as §1
# [8] = compound: Cc1ccc(-n2nc(C(C)(C)C)cc2NC(=O)Nc2ccc(OCCN3CCOCC3)c3ccccc23)cc1 [doramapimod]
# Outline: as §1
# [9] = compound: Cc1ccc(NC(=O)c2ccc(CN3CC[C@H](N(C)C)C3)c(C(F)(F)F)c2)cc1Nc1nccc(-c2cncnc2)n1 [bafetinib]
# Outline: as §1
# [10] = compound: Cc1cccc(CC(=O)N2CCc3c2ccc(-c2cn(C)c4ncnc(N)c24)c3F)n1
# Outline: as §1
# [11] = compound: Cc1cn(-c2cc(NC(=O)c3ccc(C)c(Nc4nccc(-c5cccnc5)n4)c3)cc(C(F)(F)F)c2)cn1 [nilotinib]
# Outline: as §1
# [12] = compound: Cc1nc(Nc2n[nH]c3c2CN(C(=O)N[C@H](CN(C)C)c2ccccc2)C3(C)C)c2sccc2n1
# Outline: as §1
# [13] = compound: Cc1nc(Nc2ncc(C(=O)Nc3c(C)cccc3Cl)s2)cc(N2CCN(CCO)CC2)n1 [dasatinib]
# Outline: as §1
# [14] = compound: Cc1ncc(-c2ccnc(Nc3ccc(S(C)(=O)=O)cc3)n2)n1C(C)C
# Outline: as §1
# [15] = compound: Cn1cc(-c2ccc3c(c2)CCN3C(=O)Cc2cccc(C(F)(F)F)c2)c2c(N)ncnc21
# Outline: as §1
# [16] = compound: Cn1cc(CNCC2CCN(c3ncc(C(=O)NO)cn3)CC2)c2ccccc21 [quisinostat]
# Outline: as §1
# [17] = compound: Cn1cncc1[C@@](N)(c1ccc(Cl)cc1)c1ccc2c(c1)c(-c1cccc(Cl)c1)cc(=O)n2C [tipifarnib]
# Outline: as §1
# [18] = compound: NC(=O)Nc1cc(-c2cccc(F)c2)sc1C(=O)N[C@H]1CCCNC1
# Outline: as §1
# [19] = compound: NC(=O)c1cnc(N[C@@H]2CCCC[C@@H]2N)nc1Nc1cccc(-n2nccn2)c1
# Outline: as §1
# [20] = compound: NC1(c2ccc(-c3nc4ccn5c(=O)[nH]nc5c4cc3-c3ccccc3)cc2)CCC1
# Outline: as §1
# UniProt P51116, sequence (P51116 whole entry, looked up): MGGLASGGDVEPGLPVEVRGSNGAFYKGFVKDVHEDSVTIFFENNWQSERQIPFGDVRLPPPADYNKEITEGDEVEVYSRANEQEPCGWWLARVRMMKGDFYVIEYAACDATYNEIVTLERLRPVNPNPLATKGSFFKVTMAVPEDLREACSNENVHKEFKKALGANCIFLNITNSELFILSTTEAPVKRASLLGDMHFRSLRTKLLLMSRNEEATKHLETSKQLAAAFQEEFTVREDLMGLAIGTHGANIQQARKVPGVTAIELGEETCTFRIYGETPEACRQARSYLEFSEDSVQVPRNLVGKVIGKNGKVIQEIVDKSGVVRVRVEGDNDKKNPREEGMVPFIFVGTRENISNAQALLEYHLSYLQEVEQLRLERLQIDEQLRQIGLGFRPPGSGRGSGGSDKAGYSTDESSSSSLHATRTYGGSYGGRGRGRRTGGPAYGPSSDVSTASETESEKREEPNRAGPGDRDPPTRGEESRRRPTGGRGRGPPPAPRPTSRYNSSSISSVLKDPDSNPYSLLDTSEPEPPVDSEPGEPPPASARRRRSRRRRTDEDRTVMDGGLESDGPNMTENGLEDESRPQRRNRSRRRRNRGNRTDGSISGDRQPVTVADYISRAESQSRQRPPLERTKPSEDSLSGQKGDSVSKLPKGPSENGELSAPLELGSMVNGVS
# UniProt P54852, sequence (P54852 whole entry, looked up): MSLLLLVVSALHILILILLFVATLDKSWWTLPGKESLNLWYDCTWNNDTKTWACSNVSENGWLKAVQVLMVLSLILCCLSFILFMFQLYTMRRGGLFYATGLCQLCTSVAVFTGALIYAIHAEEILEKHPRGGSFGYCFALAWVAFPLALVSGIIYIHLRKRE
# UniProt O14641, sequence (O14641 whole entry, looked up): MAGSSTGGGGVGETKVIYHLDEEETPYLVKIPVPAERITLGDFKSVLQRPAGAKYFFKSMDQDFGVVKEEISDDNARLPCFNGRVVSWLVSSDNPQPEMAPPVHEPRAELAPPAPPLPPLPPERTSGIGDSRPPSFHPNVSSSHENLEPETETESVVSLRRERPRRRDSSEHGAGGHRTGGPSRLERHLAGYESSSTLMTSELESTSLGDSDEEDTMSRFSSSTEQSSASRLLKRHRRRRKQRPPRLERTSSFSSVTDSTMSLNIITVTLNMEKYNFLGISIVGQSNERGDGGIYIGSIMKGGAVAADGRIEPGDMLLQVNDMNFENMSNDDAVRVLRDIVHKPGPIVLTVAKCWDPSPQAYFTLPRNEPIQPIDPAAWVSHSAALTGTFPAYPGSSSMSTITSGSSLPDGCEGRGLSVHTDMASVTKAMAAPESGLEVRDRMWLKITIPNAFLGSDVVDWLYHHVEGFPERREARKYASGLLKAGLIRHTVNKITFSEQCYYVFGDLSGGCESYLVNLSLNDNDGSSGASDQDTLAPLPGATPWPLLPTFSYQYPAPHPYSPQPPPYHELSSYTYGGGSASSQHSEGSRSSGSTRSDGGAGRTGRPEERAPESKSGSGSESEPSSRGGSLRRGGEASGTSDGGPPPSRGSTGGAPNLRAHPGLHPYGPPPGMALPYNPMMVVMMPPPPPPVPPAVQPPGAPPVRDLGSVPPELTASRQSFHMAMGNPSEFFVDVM
# UniProt Q09472, sequence (Q09472 whole entry, looked up): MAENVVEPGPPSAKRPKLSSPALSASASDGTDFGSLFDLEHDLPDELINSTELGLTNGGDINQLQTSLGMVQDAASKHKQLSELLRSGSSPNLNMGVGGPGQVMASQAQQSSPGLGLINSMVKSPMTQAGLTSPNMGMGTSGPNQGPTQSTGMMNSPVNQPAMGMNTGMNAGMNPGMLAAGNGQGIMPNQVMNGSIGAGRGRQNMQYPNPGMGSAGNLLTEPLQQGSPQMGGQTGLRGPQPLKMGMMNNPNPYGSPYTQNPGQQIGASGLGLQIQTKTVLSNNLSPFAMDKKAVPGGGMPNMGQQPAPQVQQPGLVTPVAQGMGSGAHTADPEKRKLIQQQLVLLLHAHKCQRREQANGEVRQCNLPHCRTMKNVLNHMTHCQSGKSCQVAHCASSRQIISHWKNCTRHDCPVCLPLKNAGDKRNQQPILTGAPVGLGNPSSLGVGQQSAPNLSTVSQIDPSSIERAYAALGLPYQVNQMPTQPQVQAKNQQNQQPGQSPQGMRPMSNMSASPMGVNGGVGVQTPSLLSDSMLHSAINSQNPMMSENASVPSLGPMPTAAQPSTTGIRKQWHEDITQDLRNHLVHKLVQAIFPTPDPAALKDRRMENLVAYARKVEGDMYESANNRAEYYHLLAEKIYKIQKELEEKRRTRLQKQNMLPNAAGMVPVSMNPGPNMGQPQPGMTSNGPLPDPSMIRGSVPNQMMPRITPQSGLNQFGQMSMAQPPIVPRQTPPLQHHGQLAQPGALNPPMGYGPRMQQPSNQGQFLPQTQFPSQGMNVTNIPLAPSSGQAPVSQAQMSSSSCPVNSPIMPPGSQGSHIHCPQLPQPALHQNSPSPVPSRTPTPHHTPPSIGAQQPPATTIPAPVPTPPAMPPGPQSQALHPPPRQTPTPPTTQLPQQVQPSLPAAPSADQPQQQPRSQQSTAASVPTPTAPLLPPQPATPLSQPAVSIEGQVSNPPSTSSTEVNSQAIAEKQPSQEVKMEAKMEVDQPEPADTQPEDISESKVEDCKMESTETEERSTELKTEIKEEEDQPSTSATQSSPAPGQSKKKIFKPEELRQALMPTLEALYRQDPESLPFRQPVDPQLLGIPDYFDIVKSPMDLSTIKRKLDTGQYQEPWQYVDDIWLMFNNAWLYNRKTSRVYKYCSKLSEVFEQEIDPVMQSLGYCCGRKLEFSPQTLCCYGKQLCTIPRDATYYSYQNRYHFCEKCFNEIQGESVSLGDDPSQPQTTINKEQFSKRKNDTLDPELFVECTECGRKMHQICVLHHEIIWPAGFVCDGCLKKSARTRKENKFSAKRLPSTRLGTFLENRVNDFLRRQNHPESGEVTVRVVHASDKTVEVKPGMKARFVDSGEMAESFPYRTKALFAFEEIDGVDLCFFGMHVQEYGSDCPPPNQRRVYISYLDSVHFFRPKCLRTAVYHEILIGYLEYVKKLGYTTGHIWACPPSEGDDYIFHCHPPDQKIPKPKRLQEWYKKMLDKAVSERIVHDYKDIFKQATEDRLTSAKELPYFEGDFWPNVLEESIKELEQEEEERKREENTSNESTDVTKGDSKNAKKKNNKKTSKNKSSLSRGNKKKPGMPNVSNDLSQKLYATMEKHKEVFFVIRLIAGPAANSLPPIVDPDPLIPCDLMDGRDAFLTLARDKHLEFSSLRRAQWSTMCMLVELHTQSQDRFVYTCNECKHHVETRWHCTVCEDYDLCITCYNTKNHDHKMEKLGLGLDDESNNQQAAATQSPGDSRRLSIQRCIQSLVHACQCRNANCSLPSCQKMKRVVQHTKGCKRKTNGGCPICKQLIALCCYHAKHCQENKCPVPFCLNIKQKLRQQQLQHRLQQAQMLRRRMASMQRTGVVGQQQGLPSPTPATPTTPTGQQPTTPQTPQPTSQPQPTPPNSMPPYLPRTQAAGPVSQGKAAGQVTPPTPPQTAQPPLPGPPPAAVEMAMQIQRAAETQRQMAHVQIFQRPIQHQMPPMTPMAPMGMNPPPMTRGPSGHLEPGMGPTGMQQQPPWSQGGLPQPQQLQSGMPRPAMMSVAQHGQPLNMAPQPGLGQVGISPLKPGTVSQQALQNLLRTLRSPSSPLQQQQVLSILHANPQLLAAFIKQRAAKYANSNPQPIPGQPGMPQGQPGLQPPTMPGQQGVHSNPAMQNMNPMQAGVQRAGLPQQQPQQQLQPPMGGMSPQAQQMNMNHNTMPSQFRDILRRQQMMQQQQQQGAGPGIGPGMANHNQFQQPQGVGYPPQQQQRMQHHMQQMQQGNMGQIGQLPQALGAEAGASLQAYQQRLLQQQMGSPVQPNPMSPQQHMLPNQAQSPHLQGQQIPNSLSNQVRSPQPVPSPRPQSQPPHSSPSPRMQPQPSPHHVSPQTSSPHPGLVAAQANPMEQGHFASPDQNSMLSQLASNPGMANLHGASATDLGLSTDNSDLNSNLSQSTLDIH
# UniProt Q96G46, sequence (Q96G46 whole entry, looked up): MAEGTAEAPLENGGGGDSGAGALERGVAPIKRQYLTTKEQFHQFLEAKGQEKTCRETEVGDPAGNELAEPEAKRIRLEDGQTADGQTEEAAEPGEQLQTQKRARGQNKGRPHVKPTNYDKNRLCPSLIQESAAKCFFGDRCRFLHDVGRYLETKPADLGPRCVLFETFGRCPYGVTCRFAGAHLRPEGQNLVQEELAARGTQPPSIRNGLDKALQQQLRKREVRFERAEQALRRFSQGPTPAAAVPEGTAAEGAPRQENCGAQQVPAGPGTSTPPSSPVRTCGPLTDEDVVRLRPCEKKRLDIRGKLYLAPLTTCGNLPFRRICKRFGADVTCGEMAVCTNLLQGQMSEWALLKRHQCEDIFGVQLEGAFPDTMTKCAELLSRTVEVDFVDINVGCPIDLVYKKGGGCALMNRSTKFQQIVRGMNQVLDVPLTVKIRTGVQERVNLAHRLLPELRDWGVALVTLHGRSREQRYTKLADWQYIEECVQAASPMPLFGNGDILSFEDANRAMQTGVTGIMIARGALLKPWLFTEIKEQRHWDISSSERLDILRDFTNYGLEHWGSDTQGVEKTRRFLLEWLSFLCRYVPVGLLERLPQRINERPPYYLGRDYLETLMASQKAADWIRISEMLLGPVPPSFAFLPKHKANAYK
# UniProt Q9UET6, sequence (Q9UET6 whole entry, looked up): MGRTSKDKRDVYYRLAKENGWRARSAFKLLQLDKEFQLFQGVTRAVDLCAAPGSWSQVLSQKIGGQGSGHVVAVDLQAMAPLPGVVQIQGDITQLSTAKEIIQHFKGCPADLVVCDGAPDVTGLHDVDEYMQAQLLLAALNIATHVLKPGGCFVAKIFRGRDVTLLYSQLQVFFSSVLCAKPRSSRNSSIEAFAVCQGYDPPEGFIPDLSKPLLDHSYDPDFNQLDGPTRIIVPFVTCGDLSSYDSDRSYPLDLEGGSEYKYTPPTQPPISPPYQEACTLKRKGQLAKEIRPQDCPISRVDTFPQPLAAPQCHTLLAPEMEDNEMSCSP
# UniProt Q9NPA8, sequence (Q9NPA8 whole entry, looked up): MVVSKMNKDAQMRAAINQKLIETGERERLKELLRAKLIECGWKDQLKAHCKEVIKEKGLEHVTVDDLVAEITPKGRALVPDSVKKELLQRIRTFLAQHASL
Target,log2 fold change [1],log2 fold change [2],log2 fold change [3],log2 fold change [4],log2 fold change [5],log2 fold change [6],log2 fold change [7],log2 fold change [8],log2 fold change [9],log2 fold change [10],log2 fold change [11],log2 fold change [12],log2 fold change [13],log2 fold change [14],log2 fold change [15],log2 fold change [16],log2 fold change [17],log2 fold change [18],log2 fold change [19],log2 fold change [20]
GAPVD1 isoform 6 (UniProt Q14C86),0,-0.017,-0.023,0.054,0.011,-0.088,-0.002,0.025,-0.022,-0.018,0.006,0.005,-0.05,-0.005,0.044,-0.029,-0.02,0.032,0.013,0.026
DVL2 (UniProt O14641),0.096,-0.037,-0.056,0.026,0,-0.107,-0.039,0.106,-0.232,0.054,-0.03,-0.003,-0.114,0.027,-0.063,-0.13,-0.027,0.102,0.236,-0.097
ENY2 (UniProt Q9NPA8),0.025,-0.024,0.031,0.726 (active),0.034,-0.386 (active),0.019,-0.021,-0.07,-0.529 (active),-0.054,-0.002,0.045,0.007,0.033,-0.03,0.085,-0.03,-0.022,-0.007
FAM83D (UniProt Q9H4H8),-0.01,-0.024,-0.026,-0.021,-0.002,-0.018,-0.038,0.009,-0.116,0.031,-0.042,0.004,-0.026,0.008,-0.033,-0.061,-0.02,-0.019,0.05,0.01
FARSA (UniProt Q9Y285),-0.028,0.012,-0.05,-0.003,0.056,0.039,-0.063,0,-0.075,-0.047,-0.006,0.017,-0.03,-0.003,0.001,-0.037,0.003,0.009,-0.015,-0.056
FXR2 (UniProt P51116),-0.002,-0.055,-0.017,-0.022,-0.016,-0.074,0.009,0.037,0.002,0.027,-0.066,0.032,-0.027,0.003,0.074,0.025,0.015,-0.034,-0.012,-0.003
EP300 (UniProt Q09472),0.062,-0.078,0.047,-0.101,-0.037,-0.047,0.065,-0.016,0.044,0.089,0.036,0.037,-0.028,0.081,0.007,0.03,-0.043,0.036,0.023,0.046
DTYMK (UniProt P23919),0.026,-0.003,-0.042,0.055,0.023,-0.135,0.01,0.045,0.007,-0.029,-0.003,0.002,-0.072,-0.007,-0.025,-0.009,0.017,0.045,-0.024,-0.007
GAMT (UniProt Q14353),0.02,-0.028,0,0.02,0.082,0.002,-0.02,0.09,0.062,-0.046,-0.017,0.022,0.03,0.129,-0.025,-0.043,-0.137,0.024,-0.016,-0.002
GBA2 (UniProt Q9HCG7),-0.062,-0.012,0.014,-0.094,0.06,-0.009,-0.138,0.055,-0.199,0.054,-0.063,0.114,0.059,-0.079,0.034,-0.101,-0.213,0.023,0.058,-0.074
FBXO30 (UniProt Q8TB52),-0.015,-0.03,-0.013,0.187,0.024,-0.072,-0.021,0.045,0.032,-0.117,0.015,-0.032,0.012,0.067,0.02,0.001,0.012,-0.008,-0.017,0.005
EDARADD (UniProt Q8WWZ3),-0.037,-0.122,0.027,-0.049,0.015,0.074,0.082,0.086,0,-0.027,0.076,-0.036,-0.004,0.008,0.023,0.07,0.065,-0.05,-0.032,0.019
FTSJ1 (UniProt Q9UET6),0.01,-0.002,-0.051,0.051,-0.009,-0.088,-0.064,0.03,0.041,-0.052,-0.013,-0.039,-0.016,-0.007,-0.007,-0.032,-0.054,0.035,-0.001,0.029
EMP3 (UniProt P54852),0,-0.03,-0.002,-0.763 (active),0,0.351 (active),-0.078,0.029,-0.019,0.329 (active),0.007,0.094,-0.046,0.02,-0.046,-0.144,0.031,0.013,-0.035,-0.008
DUS3L (UniProt Q96G46),-0.009,-0.02,-0.027,0.202,-0.022,-0.081,0.009,-0.018,0.093,-0.097,0.008,-0.022,-0.019,-0.014,0.004,-0.098,-0.017,0.026,0,-0.021
GIPC3 (UniProt Q8TF64),0.157,-0.055,-0.103,-0.033,0.05,0.124,-0.097,0,-0.035,0.083,0.183,-0.602 (active),-0.071,0.097,-0.009,-0.309,-0.067,0.134,0.045,0.016
